Consider 66 compounds from PubChem BioAssay AID2546 (National Center for Advancing Translational Sciences (NCATS), 2010).

Out of some 310,000 compounds screened, about 11,000 (3.5%) were called active. About 8% were inconclusive and are not listed. This excerpt belongs to a sample that is enriched for actives. Unmarked numbers belong to inactive results. Calls come from the whole dose curve; as a rule, active = well fitted inhibition curve with a large enough effect; inconclusive = small, poorly fitted or top-dose-only effect, or effect the other way; inactive = flat fitted curve, though single readings scatter.
% is set by controls: 0 for no effect and ±100 for the full control effect; potency is the fitted concentration of half-maximal effect.

A short description of the experiment: VP16 counterscreen qHTS for inhibitors of ROR gamma transcriptional activity.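 Note: Gal4-VP16 expression switched on by copper sulfate through the metallothionein promoter; nearly all actives have a fitted effect of over 50% in size.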 To be noted: Drosophila S2 Gal4-VP16 UAS-luciferase, luminescence, 20 h; series mostly up to 53.6 µM; activity, negative = inhibition: at the top concentration.
On to `CCn1c(CC(=O)Nc2ccccc2)nnc1SCC(=O)N1CCOCC1`, for which the “activity, negative = inhibition” value is -3.65%.

As for `Cc1cccc(-c2nc(Nc3ccc(O)cc3)c3ccccc3n2)c1`, the “activity, negative = inhibition” value was -10.1%.

With `CC1C(=O)N(Cc2ccccc2)c2ccccc2N1C(=O)c1ccccc1` (stereo unspecified), the “activity, negative = inhibition” value was 1.8%.

For the compound `COc1ccc(CCNC(=O)C(=O)NCC2OCCN2S(=O)(=O)c2ccc(OC)c(C)c2)cc1` (stereo unspecified), the “activity, negative = inhibition” value is -8.13%.

Take `Cc1nc(NNC(=O)c2ccccc2)cc(-c2ccccc2)n1`: the “activity, negative = inhibition” value was -19.6%.

On to `O=C(Oc1cccc(C(=S)N2CCOCC2)c1)c1cccc(Cl)c1`, for which the “activity, negative = inhibition” value was -22.8%.

In the case of `Cc1cc(C(=O)NC2CC(C)(C)Cc3c2cnn3-c2ccccc2)n[nH]1` (stereo unspecified), the “activity, negative = inhibition” value was 20.9%.

In the case of `C/[N+]([O-])=C\c1ccc([N+](=O)[O-])o1`, the “activity, negative = inhibition” value was 2.41%.

Turning to `O=C(N/N=C/c1ccc([N+](=O)[O-])o1)c1cn(-c2ccccc2)nc1-c1ccc(F)cc1`, the “activity, negative = inhibition” value was 0.475%.

Take `Cc1ccc(-n2c(C)nnc2SCC(=O)NC2CC2)cc1`: the “activity, negative = inhibition” value was 1.94%.

Regarding `Cc1ccc(-c2cc(C(=O)N/N=C/C=C/c3ccccc3)n[nH]2)o1`, the Potency was 20 µM (active).

As to `O=C(N/N=C/c1cc(Cl)cc([N+](=O)[O-])c1O)C(O)(c1ccccc1)c1ccccc1`, the Potency is 0.891 µM (active).

`CCn1cc(C(=O)NCCC(=O)NCCO)c(=O)c2cc3c(cc21)OCO3`: the “activity, negative = inhibition” value is -0.42%.

Consider `O=C(Nc1ccccc1)c1ccco1`, for which the “activity, negative = inhibition” value is 6.47%.

For the compound `COc1ccc(/C=C/c2c(-c3cccc(C)c3)oc3ccc(-c4ccc5c(c4)OCO5)cc23)cc1`, the “activity, negative = inhibition” value was -8.59%.

With `O=C(Nc1ccccc1)OCc1cc(-c2ccc(Cl)cc2)on1`, the “activity, negative = inhibition” value is -8.41%.

As for `COc1ccc(C(=O)NC(=S)Nc2ccc(N3CCCC3)cc2)cc1OC`, the Potency is 0.891 µM (active).

Take `CCCc1cc(=O)oc2c(C)c(OCC(=O)Nc3ccccn3)ccc12`: the “activity, negative = inhibition” value is 2.02%.

As for `Cc1cc(C)n(-c2nc(SCC(=O)N3CCCC3)c3c4c(sc3n2)CCCC4)n1`, the Potency was 10 µM (active).

With `CC(C)c1cc(C(=O)N/N=C/c2ccoc2)c(O)c(C(C)C)c1`, the Potency is 3.16 µM (active).

Regarding `Cc1ccc(NC(=O)c2cc(-c3ccccc3O)n[nH]2)cc1C`, the “activity, negative = inhibition” value is -8.32%.

As for `COc1ccc([N+](=O)[O-])cc1NCC(=O)c1ccc(C)cc1`, the “activity, negative = inhibition” value is 2.56%.

With `CC(C)c1cc(C(=O)N/N=C/C(Br)=C/c2ccccc2)n[nH]1`, the “activity, negative = inhibition” value is -5.48%.

Consider `Cc1ccc(CSCC(N)C(=O)O)cc1` (stereo unspecified), for which the “activity, negative = inhibition” value was -1.53%.

`COC(=O)C1=CN(c2ccc(F)c(F)c2)C=C(C(=O)OC)C1c1ccc([N+](=O)[O-])cc1`: the “activity, negative = inhibition” value is -3.79%.

On to `Cc1ccc(S(=O)(=O)N2CCOCC2)cc1C(=O)NC(=S)N(Cc1ccccc1)C(C)C`, for which the Potency was 3.98 µM (active).

For the compound `O=C(COc1ncnc2ccccc12)NC(=O)NCc1ccccc1`, the “activity, negative = inhibition” value was 16.6%.

For `O=C(Nc1ccc(F)cc1)C(=O)c1cn(CC(=O)N2CCOCC2)c2ccccc12`, the “activity, negative = inhibition” value was 13.1%.

For the compound `O=C(CCNC(=O)c1ccc([N+](=O)[O-])cc1)Nc1ccccc1N1CCOCC1`, the “activity, negative = inhibition” value was -9.76%.

As for `Cc1c(C(C)(C)O)[nH]c2ccc(C#N)cc12`, the “activity, negative = inhibition” value is 0.547%.

Regarding `O=C(NCCc1ccccc1)C1CC1`, the “activity, negative = inhibition” value is -4.59%.

`CCOc1ccc(N(CC(=O)Nc2ccccc2F)S(=O)(=O)c2c(C)[nH]c(=O)[nH]c2=O)cc1`: the “activity, negative = inhibition” value was -3.41%.

`COc1ccc(NC(=S)NCCN2CCC(C)CC2)cc1`: the “activity, negative = inhibition” value was -17.1%.

For `COc1ccccc1OCc1ccc(C(=O)NC(C)c2ccccc2)o1` (stereo unspecified), the “activity, negative = inhibition” value is -3%.

Turning to `N#CCSc1nc(-c2ccccc2)nc2ccc(F)cc12`, the “activity, negative = inhibition” value is 0.836%.

In the case of `CCN1CCN(C(c2cccnc2)c2cc(Cl)c3cccnc3c2O)CC1` (stereo unspecified), the Potency was 5.01 µM (active).

Regarding `COc1cccc(NC(=O)CN(C)C(=O)c2ccccc2CCc2ccccc2)c1`, the “activity, negative = inhibition” value was -5.03%.

`CN(c1ccccc1)S(=O)(=O)c1ccc(Cl)c(C(=O)NCCc2c[nH]c3ccccc23)c1`: the “activity, negative = inhibition” value is -1.77%.

Regarding `Cc1ccc(S(=O)Cc2ccc(C(=O)N3CCN(C4CCCCC4)CC3)o2)cc1` (stereo unspecified), the “activity, negative = inhibition” value was -1.07%.

As for `CCCCCNC(=O)Cc1ccc(OC)cc1`, the “activity, negative = inhibition” value was 13.1%.

Regarding `COc1cc(/C=C(\C#N)c2nc3c(s2)CC(C)CC3)ccc1O` (stereo unspecified), the Potency was 4.47 µM (active).

Turning to `CCOC(=O)[C@@H]1[C@H]2COc3cc(OC)ccc3[C@H]2N2C(=O)N(c3ccc(F)cc3)C(=O)[C@]12C`, the “activity, negative = inhibition” value was 11.4%.

With `COc1ccc(-c2nc(N)ncc2-c2ccc(Cl)cc2)c(O)c1`, the “activity, negative = inhibition” value is 3.63%.

With `Fc1cc(F)c2nc(Nc3nc4c(F)cccc4s3)sc2c1`, the Potency is 7.08 µM (active).

In the case of `C/C(=N\NC(=O)Cc1ccc(Br)cc1)c1cccnc1`, the “activity, negative = inhibition” value was -5.69%.

Consider `Cc1ccc(S(=O)(=O)N(C)CC(=O)NCCc2c[nH]c3ccccc23)cc1`, for which the “activity, negative = inhibition” value is 8.19%.

On to `CCn1c2ccccc2c2cc(NC(=O)CNC)ccc21`, for which the “activity, negative = inhibition” value was 1.69%.

For the compound `CC1=C(C(N)=O)C(c2ccc(Br)cc2)n2ncnc2N1` (stereo unspecified), the “activity, negative = inhibition” value was 12.9%.

For `COc1ccc(OCC(O)CNCCNc2nccc(C(F)(F)F)n2)cc1` (stereo unspecified), the “activity, negative = inhibition” value was -3.87%.

Regarding `C=CCn1c(=S)sc2c(=O)[nH]c(C)nc21`, the “activity, negative = inhibition” value is 4.03%.

Turning to `CCOC(=O)c1c(C)nc(-c2ccccc2)nc1NC(=O)C(C)C`, the “activity, negative = inhibition” value was 17%.

Turning to `NC(=O)N1CCc2ccccc21`, the “activity, negative = inhibition” value is -1.97%.

As to `COCc1nc2ccccc2n1Cc1ccccc1Br`, the Potency was 5.62 µM (active).

As for `O=C(NNC(=S)NC(=O)c1cn(-c2ccccc2)nc1-c1ccccc1)c1ccncc1`, the Potency was 8.91 µM (active).

For `O=C(CNC(=O)c1cccnc1)N/N=C/c1cccnc1`, the “activity, negative = inhibition” value was -1.32%.

Consider `O=C(c1ccccc1)N1N=C(c2ccccc2O)CC1c1ccc(Br)cc1` (stereo unspecified), for which the “activity, negative = inhibition” value is -4.58%.

As to `CCN(CC(=O)NC(=O)NCc1ccccc1)Cc1nc2ccccc2c(=O)[nH]1`, the Potency is 2.24 µM (active).

Take `Cc1ccc(/C=N\n2c(-c3ccccc3)n[nH]c2=S)s1`: the Potency was 8.91 µM (active).

Turning to `Clc1ccc(CN2CCN(/N=C/c3cccnc3)CC2)cc1`, the “activity, negative = inhibition” value is -6.15%.

Take `CCN1C(=S)N[C@@H](c2cccc(C(F)(F)F)c2)C(C(=O)OC)=C1C`: the “activity, negative = inhibition” value is -28.2%.

`O=C(N/C(=C/c1ccc(Cl)cc1)C(=O)N1CCCCC1)c1ccco1`: the “activity, negative = inhibition” value is -4.41%.

Regarding `COc1ccc(-c2cc(C(F)(F)F)nc(SCC(=O)Nc3ccc4c(c3)OCO4)n2)cc1OC`, the “activity, negative = inhibition” value is -26.3%.

As for `CCOc1ccc(C)cc1S(=O)(=O)NC1CCCCCC1`, the “activity, negative = inhibition” value was 23.3%.

`O=C1CCN(CCCc2ccccc2)CCN1CCO`: the “activity, negative = inhibition” value was -20.6%.

Regarding `C/C(=N\Nc1nc(Nc2ccccc2)nc(N2CCOCC2)n1)c1cccs1`, the “activity, negative = inhibition” value is -25%.

Regarding `Cc1ccc(CNC(=O)CCN2C(=O)[C@@H]3Cc4ccccc4CN3C2=O)cc1`, the “activity, negative = inhibition” value is -8.23%.
